Test results taken from PubChem BioAssay AID602429 (Sanford-Burnham Center for Chemical Genomics, 2012).
In all, about 360,000 compounds went through this assay and about 1,200 (0.33%) were called active. Rule as the data show it: active = inhibition above about 37%; inactive = the rest. Shown is part of a subset that was picked to be rich in actives.

What follows are compounds tested against Small ubiquitin-related modifier 1 (Homo sapiens) (UniProt P63165) (assay: modulators of SUMO1 protein-protein interactions, primary screen, biochemical, uHTS (AID 602429)). Conditions: SUMO1 binding to a labelled peptide, TR-FRET, 1 h; at 20 µM; stronger effect = higher value.
Small ubiquitin-related modifier 1 (Homo sapiens), sequence (P63165 whole entry, looked up): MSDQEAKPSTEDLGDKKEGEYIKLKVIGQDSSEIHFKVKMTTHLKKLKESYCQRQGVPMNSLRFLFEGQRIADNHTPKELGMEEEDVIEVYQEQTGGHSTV

SMILES	inhibition
O=C(Nc1cccc2c1CCCC2)c1ccc(F)cc1	-0.657% (inactive)
Cn1c2ccccc2c(=O)c2c(=O)n(Cc3ccco3)c(COc3ccccc3)nc21	42.3% (active)
O=C(c1cccs1)N1CCC(c2nc3ccccc3s2)CC1	-0.383% (inactive)
CC(=O)NN=C(C)c1ccc(NC(=O)C2CC2)cc1	-0.643% (inactive)
COc1ccc(-c2nnc(SC(C)C(=O)NC3CC3)o2)cc1 (stereo not given)	1.98% (inactive)
COc1ccccc1CNC(=O)Cn1cc2c(n1)CCCC2	-1.54% (inactive)
COCCNC(=O)c1ccc2nc(Cc3ccc(OC)c(OC)c3)oc2c1	0.593% (inactive)
O=S1(=O)CCO[C@H]2Cc3ccccc3[C@H]2N1Cc1ccccc1	-0.696% (inactive)
O=C(NCC1CCCO1)C1CCN(C2CCN(C(=O)C3CCCCC3)CC2)CC1 (stereo not given)	2.09% (inactive)
COc1ccc([N+](=O)[O-])cc1NC(=O)CC1SC(=Nc2cccc(C)c2C)N(/N=C(\C)c2ccc(C)cc2)C1=O (stereo not given)	-1.72% (inactive)
O=[N+]([O-])c1c(NCCO)cc(Sc2nc3ccccc3s2)c2nonc12	48.4% (active)
CCC(=O)c1ccc(OCC(O)CN2CCN(c3cccc(C(F)(F)F)c3)CC2)cc1 (stereo not given)	-0.535% (inactive)
O=C(Nc1cc2c3c(c1)C1CCCC1CN3CC1CCCC21)c1ccc([N+](=O)[O-])cc1 (stereo not given)	-12.8% (inactive)
CCc1nc2ccc(C(=O)N(C)Cc3ccco3)cn2c1N(C)C(=O)Cc1ccccc1	3.29% (inactive)
CCOc1cccc2c1OC1(CCCCC1)N1N=C(c3cccnc3)CC21 (stereo not given)	-1.86% (inactive)
Cn1ccc(=Nc2ccc(NC(=O)c3ccc(N=c4ccn(C)c5ccc([N+](=O)[O-])cc45)cc3)cc2)cc1	78.6% (active)
CC1CCCC(NC(=O)CSc2nccn2C)C1C (stereo not given)	-1.19% (inactive)
O=C(Nc1ccccc1)c1ccccc1Br	41.9% (active)
O=C(COC(=O)c1cccc(Cl)c1)Nc1ccc2[nH]c(=O)[nH]c2c1	3.54% (inactive)
O=C(CN1CCCCCC1)Nc1c(Cl)cc(Cl)cc1Cl	-1.26% (inactive)

SMILES	inhibition
O=C(c1cc(-c2ccco2)nc2ccccc12)N(Cc1nnc(-c2ccc(Cl)cc2)o1)C1CC1	5.63% (inactive)
Cc1nnc(NC(=O)CSc2nc(C3CCCCC3)nc3ccccc23)s1	-2.49% (inactive)
Cc1ccc(NC(=O)Cn2sc3ccccc3c2=O)cc1	5.66% (inactive)
COc1ccc(-c2nnc(SC(=O)N3c4ccccc4Sc4ccccc43)o2)cc1	-3.37% (inactive)
CCOc1ccc(C(=O)NCC(=O)N2CCN(c3ccc(C(F)(F)F)cn3)CC2)cc1	-1.81% (inactive)
COc1ccccc1CC(NC(C)=O)C(=O)NC1CCN(C(=O)Nc2ccccc2Cl)CC1 (stereo not given)	0.952% (inactive)
CCCCN(C)CCNC(=O)C1CCCN(S(=O)(=O)c2cccc3nsnc23)C1 (stereo not given)	-32.8% (inactive)
O=C(Cn1c(=O)n(Cc2ccco2)c(=O)c2ccccc21)NCC1CCCO1 (stereo not given)	4.85% (inactive)
COc1ccc(OCc2nnc3n2N=C(c2ccccc2)C(CC(=O)O)S3)cc1 (stereo not given)	10.5% (inactive)
CN(C(=O)CC1C(=O)NCCN1Cc1ccc(F)cc1Cl)C1CCCCC1 (stereo not given)	-1.34% (inactive)
CCC1(C)COC(c2ccc(OC)c(OC)c2)OC1 (stereo not given)	0.985% (inactive)
COc1c(F)c(F)c(-c2csc(N)n2)c(F)c1F	-2.44% (inactive)
COc1ccc2c(-c3ccccc3)cc(SCC(=O)N(C)C3CCS(=O)(=O)C3)nc2c1 (stereo not given)	0.193% (inactive)
COCCNC(=O)Cn1cc2c(n1)CCCCC2	42.7% (active)
C/C=C\C=C\C(=O)N1CC2(CC(c3cccc(NC(=O)/C(C)=C\C)c3)=NO2)C[C@H]1C(N)=O (stereo not given in full)	-1.81% (inactive)
O=C(N/N=C/c1ccco1)c1ccc(C(=O)N/N=C/c2ccco2)o1	36.6% (active)
CN(Cc1ccco1)S(=O)(=O)c1nnc(NC(=O)c2ccccc2)s1	6.06% (inactive)
COc1cccc(CC(=O)N2CCCC(CCC(=O)N3CCN(c4ccccn4)CC3)C2)c1 (stereo not given)	-2.38% (inactive)
COc1ccc(C(=O)OCC(=O)Nc2ccc3[nH]c(=O)[nH]c3c2)c(OC)c1OC	45.3% (active)
Cc1cc(OCCCC(=O)Nc2cc(S(=O)(=O)N3CCOCC3)ccc2N2CCOCC2)ccc1Cl	-3.23% (inactive)

SMILES	inhibition
CCOC(=O)Cn1c2c(c(-c3ccccc3OC)cc1=O)CCCC2	-0.83% (inactive)
O=C(CCl)N(Cc1cccc([N+](=O)[O-])c1)c1cccc(Cl)c1	-8.32% (inactive)
CC1(C)CC(=O)C=C(c2ccc(COC(=O)c3cc(F)cc(F)c3)cc2)C1=O	-22.7% (inactive)
Cc1nc2ccccc2c(C)c1C(=O)c1ccc(F)cc1	-0.636% (inactive)
O=C(CCN1C(=O)c2ccncc2C1=O)Nc1ccc2c(c1)OCCO2	-14.5% (inactive)
COc1ccc(-c2oc3ncn(Cc4ccco4)c(=N)c3c2-c2ccc(OC)cc2)cc1	-9.5% (inactive)
CCOc1cc(-c2conc2N)cc(OCC)c1OCC	1.02% (inactive)
O=C(Nc1cccc(-c2nc3ccccc3[nH]2)c1)c1ccc(C(=O)Nc2cccc(-c3nc4ccccc4[nH]3)c2)cc1	56.6% (active)
COc1ccc(OC)c(Nc2nc3ccccc3n3cnnc23)c1	47.2% (active)
COc1ccc(NC(=O)Cn2c(-c3ccc(OC)cc3)cn(-c3ccc(C)cc3)c2=O)cc1	5.25% (inactive)
Cc1cc(C)c2nc(NC(=O)C3CCCO3)sc2c1 (stereo not given)	-1.66% (inactive)
CCN(CC(=O)N1CCCC1)S(=O)(=O)c1ccc(F)cc1	0.769% (inactive)
Clc1ccc(C2=CSC3=Nc4cccc5cccc(c45)N23)cc1	55.4% (active)
COc1ccc2[nH]c(=O)c(-c3noc(-c4ccc(F)cc4)n3)cc2c1	64% (active)
COc1ccc(-c2nnc(-c3ccc4ccccc4c3)o2)cc1	51.9% (active)
COc1ccccc1NC(=O)c1cc(Cl)nnc1Cl	-6.09% (inactive)
CSCC[C@H](NC(=O)NC1CCCC1)C(=O)O	2.79% (inactive)
O=C(Nc1nnc(SCc2c(Cl)cccc2Cl)s1)C1CCCO1 (stereo not given)	4.7% (inactive)
O=C(COc1coc(CN2CCN(c3ccccc3)CC2)cc1=O)N1CCc2ccccc21	-4.23% (inactive)
CCCCNC(=O)Nc1c(C)cc(SC#N)cc1C	-6.49% (inactive)
